# Wnt act: activators of Wnt/beta-catenin signaling. 300,000 compounds, 1.2% hits. Wnt/beta-catenin reporter cell assay, activator, plate reader. activation, % at 9.35 µM; in the data active means activation above about 30%, passing the limit was not always enough; inconclusive means no clear call, values can overlap the other calls;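 further: 0% = neutral control wells and 100% = positive control wells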
# esBAF inh: blocks esBAF chromatin remodeling in mouse ES cells | Bmi1-luciferase knock-in reporter, 24 h; 100% = twice the neutral-well signal | 350,000 compounds, 2% hits | AID 602393 | reporter increase, % at 12.5 µM; in the data active means activation above about 40%; inconclusive means no clear call, values can overlap the other calls;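 further: 0% = median of the plate's neutral control wells and 100% = double that signal; a rise in the Bmi1 reporter signal indicates esBAF inhibition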
# GAA850 FXN act: activators of GAA850 frataxin (FXN) promoter; 360,000 compounds, 0.56% hits; AID 540364; HEK293 lucGAA850 FXN promoter luciferase reporter, 24 h; percent of 10 µM SAHA response; activation, % at 6 µM;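 active means activation above the average of all compounds screened plus 3 SD, cutoff fixed separately per campaign, cut at about 7.5% in these data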;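 further: 0% = DMSO wells and 100% = 10 µM SAHA wells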
# MITF act: increases MITF-driven TRPM1 promoter luciferase signal. 300,000 compounds, 0.75% hits. activation, % at 12.5 µM. SK-MEL-5 TRPM1-promoter luciferase, 24 h; % of positive control, neutral wells = 0;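 active means mean activation of at least 80% with every replicate also reaching 80%; inconclusive means mean reaches 80% but some replicate falls short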;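 further: 0% = neutral control wells and 100% = parthenolide positive control wells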
# Numbers without * were called inactive; u = inconclusive; x = not tested or not shown. Shown are actives, neighbours in structure and some others; about 2.8% of the full set was active somewhere.
SMILES,Wnt act,esBAF inh,GAA850 FXN act,MITF act
CN(C)C(=O)C[C@@H]1C=C[C@@H](NS(=O)(=O)c2ccccc2)[C@H](CO)O1,x,0.7,x,x
COc1ccccc1CNC(=O)Cn1cccc1C(=O)c1ccccc1C,4.5,43.2*,0.8,26.4
Cc1cccnc1NC(=O)Nc1ccc(Cl)cc1,-0.1,70.8*,6.6,30.0
O=C(OCc1cc([N+](=O)[O-])cc2c1OCOC2)c1ccc2ccccc2n1,-1.8,x,-2.8,3.4
Cc1cc(C)nc(Nc2ccc(C)c([N+](=O)[O-])c2)n1,8.9,49.2*,5.1,42.3
Cc1nn(-c2ccccc2)c(N2CCCC2)c1/C=C1\N=C(c2ccc(F)cc2)OC1=O,-0.1,-3.3,0.5,-2.5
C[C@@H]1CN([C@H](C)CO)C(=O)CCCn2cc(nn2)CO[C@@H]1CN(C)C(=O)c1ccncc1,x,-3.0,x,x
COc1ccc(NC(=O)Nc2nnc(-c3ccccc3F)s2)cc1,-3.4,x,-0.8,43.4
Cc1cc2oc(=O)cc(CN(C)Cc3ccccc3)c2cc1C,7.6,48.4*,x,x
CC1=C(C(=O)OCc2ccccc2)C(c2ccc(Br)cc2)NC(=O)N1CCCCCC(=O)O (configuration not stated),45.7*,90.5*,4.7,62.7
COc1ccc(-c2nc(C#N)c(NCCN(C)C)o2)cc1,2.0,-4.7,0.7,7.2
Cc1ccc(-n2ncc3c(=O)n(CC#N)cnc32)cc1C,3.3,16.3,1.9,2.9
O=C(CSc1nnc(-c2cccc(Cl)c2)o1)Nc1ccc2c(c1)OCCO2,-2.0,32.3,1.5,88.4*
CCOC(=O)c1oc2ccccc2c1NC(=O)c1cccc(OC)c1,-6.3,-10.1,2.5,25.2
C[C@H](NC(=O)C[C@H]1CC[C@@H](NC(=O)C2CCC2)[C@@H](CO)O1)c1ccccc1,x,0.0,x,x
Cc1ccc(NC(=O)CCc2c(C)nn(-c3ccc(N4CCCCC4)nn3)c2C)cc1C,19.7,1.0,1.6,51.4
Cc1ccc(NC(=O)c2cc(=O)c3ccccc3o2)cc1,u,56.5*,1.1,40.7
Nc1c2c(nc3sc4c(c13)CCCC4)-c1ccccc1CC2,42.3*,-13.9,1.7,x
O=C(C[C@@H]1CC[C@H](NC(=O)C2CCOCC2)[C@H](CO)O1)Nc1nccs1,x,1.2,x,x
COc1ccc2c(c1)O/C(=C\c1sccc1C)C2=O,x,42.0*,3.0,38.5
c1ccc2nc(-c3ccc4c(c3)OCO4)ccc2c1,50.2*,7.1,2.4,x
COc1ccc(/C=C/C(=O)c2cc(Cl)ccc2O)c(OC)c1,22.6,x,3.2,30.9
Cc1ccc2c(CN(C)Cc3cccc(F)c3)cc(=O)oc2c1C,5.9,49.7*,1.1,34.8
O=C(c1ccc2c(=O)n(Cc3ccccc3)c(=S)[nH]c2c1)N1CCOCC1,-2.2,-3.5,0.4,-11.7
CO[C@@H]1CN(C)C(=O)c2ccc(NS(=O)(=O)c3cccc(C)c3)cc2OC[C@H](C)NC[C@H]1C,x,4.1,x,x
SMILES,Wnt act,esBAF inh,GAA850 FXN act,MITF act
O=C(Nc1ccc2c(c1)N(S(=O)(=O)c1cccs1)CCC2)c1c(F)cccc1F,1.5,-2.0,1.2,-5.3
CCCN1C[C@@H](C)[C@H](OC)CN(C)C(=O)c2cc(NS(C)(=O)=O)ccc2OC[C@@H]1C,x,4.1,x,x
COc1ccccc1OCc1ccc(C(=O)Nc2ccccc2)cc1,28.6,78.6*,1.3,69.9
CC1CCCN(c2ccc(C(=O)NCC3CCCO3)cn2)C1 (configuration not stated),8.3,50.4*,3.3,53.8
O=C1CCC(C(=O)N2CCCCO2)CN1CCc1ccccc1 (configuration not stated),27.6,51.1*,2.7,66.3
CN(C)/C=N/c1sc2c(c1C#N)CCC2,-3.3,16.5,6.3,6.1
O=C(NCC1CC1)[C@@H]1[C@@H](CO)[C@@H]2Cn3c(ccc(/C=C/c4ccccc4)c3=O)[C@H]1N2C(=O)C1CCC1,x,4.3,x,x
CO[C@H]1CN(C)C(=O)c2cc(NS(C)(=O)=O)ccc2OC[C@H](C)N(Cc2ccccc2)C[C@@H]1C,x,2.2,x,x
CC(C)(C)c1ccc(C(=O)Nc2ccc(Cl)cc2)cc1,15.3,x,6.7,99.4*
NC(=O)c1c(NC(=O)c2ccccc2Cl)sc2c1CCC2,8.6,u,4.0,x
CC(=O)N(C)C[C@@H]1Oc2ncc(C#C[C@H](C)O)cc2C(=O)N([C@H](C)CO)C[C@@H]1C,x,6.1,x,x
C[C@H](CO)N1C[C@H](C)[C@@H](CN(C)S(C)(=O)=O)Oc2cc(-c3ccc(F)cc3)ccc2S1(=O)=O,x,6.0,x,x
Cc1ccc2[nH]c(=O)c(-c3nc4cc(C)ccn4c3NCc3ccco3)cc2c1,x,68.6*,2.3,2.4
Cc1ccc(N2Cc3ccccc3C2=S)cc1,15.7,72.8*,5.1,74.3
Cc1ccc(Cl)c(OCC(=O)Nc2ccc3c(c2)OCCO3)c1,x,85.8*,-1.6,131.0*
COC(=O)C1C(=O)c2c([nH]c(C(=O)OC3CCCCC3)c2C)CC1C (configuration not stated),u,63.4*,4.8,93.9*
C[C@@H]1CN([C@H](C)CO)C(=O)c2cc(Br)cnc2O[C@H]1CN(C)S(=O)(=O)c1ccccc1,x,-3.8,x,x
CCc1ccc(NC(=O)N2CCC(c3ccccc3)C2)cc1 (configuration not stated),1.4,x,4.3,55.7
COc1ccc(S(=O)(=O)N2CCOCC2)cc1NC(=O)c1ccc2c(c1)OCCO2,39.8*,3.5,1.2,-2.0
Cc1ccc(SCCN2CCC(C(C)(C)C)CCC2=O)cc1 (configuration not stated),8.8,25.3,3.1,46.4
COc1ccc(-c2coc3c(C(=O)NCc4ccccc4)cccc23)c(C)c1,-1.7,10.4,1.1,x
O=C(CN(C1CCCCC1)S(=O)(=O)c1ccc(F)cc1)NCC1CCCO1 (configuration not stated),-13.0,-85.1,11.8*,-85.4
CN(C)C(=O)C[C@H]1CC[C@H]2[C@@H](COC[C@@H](O)CN2CC2CCOCC2)O1,x,-4.8,x,x
CC(=O)COc1ccc2c3c(c(=O)oc2c1C)CCCCC3,x,45.0*,5.0,72.5
COc1ccc2cc(C(=O)NCc3ccco3)c(=Nc3ccc(C(=O)O)cc3)oc2c1,42.3*,-7.0,2.8,-6.6
SMILES,Wnt act,esBAF inh,GAA850 FXN act,MITF act
COc1ccc(C(=O)c2ccccc2O)c(O)c1,-2.4,14.5,1.5,16.8
COc1cccc(S(=O)(=O)N[C@H]2CC[C@H](CCn3cc(-c4ccccc4OC)nn3)O[C@@H]2CO)c1,x,3.3,x,x
O=C(Oc1ccc(-c2cnc3ccccc3n2)cc1)c1ccc(Br)o1,33.8*,12.1,4.2,58.5
CCC1=NN(C(=O)c2ccccc2Br)C(O)(c2ccc(Br)cc2)C1 (configuration not stated),-1.8,x,0.4,-6.0
Cc1ccc(C(=O)OC(C)C(=O)Nc2ccc3c(c2)OCO3)c(O)c1 (configuration not stated),-6.1,50.0*,0.1,16.6
CCOc1cc2c(C#N)c(N3CCCCC3)nc(N)c2c(N)n1,x,54.5*,1.5,31.5
CN(C(=O)CSc1nnc(-c2ccco2)o1)C1CCCCC1,x,40.8*,2.2,47.5
Cc1nc2ccccc2n1CC(O)COc1ccc(Br)cc1 (configuration not stated),-0.8,x,1.4,-5.3
COc1cccc(NC(=O)N(C)C[C@@H]2Oc3ncc(/C=C/c4ccccc4)cc3C(=O)N([C@H](C)CO)C[C@@H]2C)c1,x,2.8,x,x
